Assay [1] concerns Proto-oncogene tyrosine-protein kinase receptor Ret (Homo sapiens), P07949 [Y791F]. To be noted: at 1 µM.
Assay [2] addresses Macrophage-stimulating protein receptor (Homo sapiens) (UniProt Q04912). As to conditions: at 0.1 µM.
For assay [3] the target is unchanged. To be noted: at 1 µM.
Assay [4] addresses Proto-oncogene tyrosine-protein kinase ROS (Homo sapiens) (UniProt P08922). As to conditions: at 0.1 µM.
For assay [5] the target is unchanged. As to conditions: at 1 µM.
For assay [6], the target named is Proto-oncogene tyrosine-protein kinase Src (Homo sapiens) (UniProt P12931). As to conditions: at 0.1 µM.
The target is the same in assay [7]. To be noted: at 1 µM.
For assay [8], the target named is Tyrosine-protein kinase Srms (Homo sapiens) (UniProt Q9H3Y6). To be noted: at 0.1 µM.
Assay [9] shares this target. As to conditions: at 1 µM.
Assay [10] deals with Tyrosine-protein kinase SYK (Homo sapiens) (UniProt P43405). To be noted: at 0.1 µM.

Several values for one entry are separate records, joined by “and”; a condition that tells them apart may be missing. Identical values can stand only once.

Proto-oncogene tyrosine-protein kinase Src (Homo sapiens), sequence (P12931 2-536 limits assumed): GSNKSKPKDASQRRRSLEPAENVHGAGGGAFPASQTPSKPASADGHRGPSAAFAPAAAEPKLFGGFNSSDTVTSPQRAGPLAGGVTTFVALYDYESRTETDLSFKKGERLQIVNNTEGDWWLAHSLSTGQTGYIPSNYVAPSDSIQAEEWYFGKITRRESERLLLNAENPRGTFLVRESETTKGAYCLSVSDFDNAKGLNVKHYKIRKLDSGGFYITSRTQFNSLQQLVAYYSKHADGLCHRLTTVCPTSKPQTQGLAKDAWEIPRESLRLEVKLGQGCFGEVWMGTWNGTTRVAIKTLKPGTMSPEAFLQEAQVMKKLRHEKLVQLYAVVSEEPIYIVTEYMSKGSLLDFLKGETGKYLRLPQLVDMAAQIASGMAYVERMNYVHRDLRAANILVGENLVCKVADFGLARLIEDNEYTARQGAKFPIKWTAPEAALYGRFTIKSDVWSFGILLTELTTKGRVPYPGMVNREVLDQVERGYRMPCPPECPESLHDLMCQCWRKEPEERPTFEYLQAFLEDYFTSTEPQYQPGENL
Macrophage-stimulating protein receptor (Homo sapiens), sequence (Q04912 25-304 limits assumed): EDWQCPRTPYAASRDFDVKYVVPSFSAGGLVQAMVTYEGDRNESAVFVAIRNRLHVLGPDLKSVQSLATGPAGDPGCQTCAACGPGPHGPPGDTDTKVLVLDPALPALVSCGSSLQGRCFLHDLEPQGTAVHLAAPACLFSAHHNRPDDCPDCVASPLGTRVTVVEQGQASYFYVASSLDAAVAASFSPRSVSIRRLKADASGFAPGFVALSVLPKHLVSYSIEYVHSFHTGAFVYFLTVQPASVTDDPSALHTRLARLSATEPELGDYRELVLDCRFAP
Macrophage-stimulating protein receptor (Homo sapiens), sequence (Q04912 310-1400 limits assumed): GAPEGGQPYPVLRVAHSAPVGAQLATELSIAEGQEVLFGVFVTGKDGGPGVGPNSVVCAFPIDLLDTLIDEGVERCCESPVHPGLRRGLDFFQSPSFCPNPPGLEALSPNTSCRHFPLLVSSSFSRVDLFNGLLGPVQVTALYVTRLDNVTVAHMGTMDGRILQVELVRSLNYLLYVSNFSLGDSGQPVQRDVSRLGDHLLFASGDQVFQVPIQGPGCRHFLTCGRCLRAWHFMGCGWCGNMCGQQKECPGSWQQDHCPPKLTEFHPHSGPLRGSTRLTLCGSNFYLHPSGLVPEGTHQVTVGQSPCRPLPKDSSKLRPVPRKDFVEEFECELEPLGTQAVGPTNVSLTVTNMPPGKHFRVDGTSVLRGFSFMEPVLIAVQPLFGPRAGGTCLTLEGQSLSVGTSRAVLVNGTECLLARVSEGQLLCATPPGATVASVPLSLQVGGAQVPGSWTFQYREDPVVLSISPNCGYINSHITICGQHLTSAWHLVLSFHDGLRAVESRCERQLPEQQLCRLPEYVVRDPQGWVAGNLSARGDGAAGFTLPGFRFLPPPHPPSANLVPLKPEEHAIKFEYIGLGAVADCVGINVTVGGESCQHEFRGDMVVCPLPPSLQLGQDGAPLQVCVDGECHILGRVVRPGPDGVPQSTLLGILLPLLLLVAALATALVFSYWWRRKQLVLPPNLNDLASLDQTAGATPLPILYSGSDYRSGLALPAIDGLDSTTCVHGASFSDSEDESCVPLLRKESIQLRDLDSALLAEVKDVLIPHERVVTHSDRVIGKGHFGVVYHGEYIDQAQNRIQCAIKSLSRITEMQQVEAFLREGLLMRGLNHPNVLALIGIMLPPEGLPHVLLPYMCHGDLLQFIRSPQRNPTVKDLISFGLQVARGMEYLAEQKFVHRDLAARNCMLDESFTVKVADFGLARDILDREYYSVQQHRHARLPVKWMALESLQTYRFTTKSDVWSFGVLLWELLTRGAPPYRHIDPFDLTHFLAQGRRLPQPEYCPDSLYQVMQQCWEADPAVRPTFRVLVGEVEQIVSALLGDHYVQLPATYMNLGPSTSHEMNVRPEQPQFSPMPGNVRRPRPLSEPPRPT
Proto-oncogene tyrosine-protein kinase ROS (Homo sapiens), sequence (P08922 whole entry): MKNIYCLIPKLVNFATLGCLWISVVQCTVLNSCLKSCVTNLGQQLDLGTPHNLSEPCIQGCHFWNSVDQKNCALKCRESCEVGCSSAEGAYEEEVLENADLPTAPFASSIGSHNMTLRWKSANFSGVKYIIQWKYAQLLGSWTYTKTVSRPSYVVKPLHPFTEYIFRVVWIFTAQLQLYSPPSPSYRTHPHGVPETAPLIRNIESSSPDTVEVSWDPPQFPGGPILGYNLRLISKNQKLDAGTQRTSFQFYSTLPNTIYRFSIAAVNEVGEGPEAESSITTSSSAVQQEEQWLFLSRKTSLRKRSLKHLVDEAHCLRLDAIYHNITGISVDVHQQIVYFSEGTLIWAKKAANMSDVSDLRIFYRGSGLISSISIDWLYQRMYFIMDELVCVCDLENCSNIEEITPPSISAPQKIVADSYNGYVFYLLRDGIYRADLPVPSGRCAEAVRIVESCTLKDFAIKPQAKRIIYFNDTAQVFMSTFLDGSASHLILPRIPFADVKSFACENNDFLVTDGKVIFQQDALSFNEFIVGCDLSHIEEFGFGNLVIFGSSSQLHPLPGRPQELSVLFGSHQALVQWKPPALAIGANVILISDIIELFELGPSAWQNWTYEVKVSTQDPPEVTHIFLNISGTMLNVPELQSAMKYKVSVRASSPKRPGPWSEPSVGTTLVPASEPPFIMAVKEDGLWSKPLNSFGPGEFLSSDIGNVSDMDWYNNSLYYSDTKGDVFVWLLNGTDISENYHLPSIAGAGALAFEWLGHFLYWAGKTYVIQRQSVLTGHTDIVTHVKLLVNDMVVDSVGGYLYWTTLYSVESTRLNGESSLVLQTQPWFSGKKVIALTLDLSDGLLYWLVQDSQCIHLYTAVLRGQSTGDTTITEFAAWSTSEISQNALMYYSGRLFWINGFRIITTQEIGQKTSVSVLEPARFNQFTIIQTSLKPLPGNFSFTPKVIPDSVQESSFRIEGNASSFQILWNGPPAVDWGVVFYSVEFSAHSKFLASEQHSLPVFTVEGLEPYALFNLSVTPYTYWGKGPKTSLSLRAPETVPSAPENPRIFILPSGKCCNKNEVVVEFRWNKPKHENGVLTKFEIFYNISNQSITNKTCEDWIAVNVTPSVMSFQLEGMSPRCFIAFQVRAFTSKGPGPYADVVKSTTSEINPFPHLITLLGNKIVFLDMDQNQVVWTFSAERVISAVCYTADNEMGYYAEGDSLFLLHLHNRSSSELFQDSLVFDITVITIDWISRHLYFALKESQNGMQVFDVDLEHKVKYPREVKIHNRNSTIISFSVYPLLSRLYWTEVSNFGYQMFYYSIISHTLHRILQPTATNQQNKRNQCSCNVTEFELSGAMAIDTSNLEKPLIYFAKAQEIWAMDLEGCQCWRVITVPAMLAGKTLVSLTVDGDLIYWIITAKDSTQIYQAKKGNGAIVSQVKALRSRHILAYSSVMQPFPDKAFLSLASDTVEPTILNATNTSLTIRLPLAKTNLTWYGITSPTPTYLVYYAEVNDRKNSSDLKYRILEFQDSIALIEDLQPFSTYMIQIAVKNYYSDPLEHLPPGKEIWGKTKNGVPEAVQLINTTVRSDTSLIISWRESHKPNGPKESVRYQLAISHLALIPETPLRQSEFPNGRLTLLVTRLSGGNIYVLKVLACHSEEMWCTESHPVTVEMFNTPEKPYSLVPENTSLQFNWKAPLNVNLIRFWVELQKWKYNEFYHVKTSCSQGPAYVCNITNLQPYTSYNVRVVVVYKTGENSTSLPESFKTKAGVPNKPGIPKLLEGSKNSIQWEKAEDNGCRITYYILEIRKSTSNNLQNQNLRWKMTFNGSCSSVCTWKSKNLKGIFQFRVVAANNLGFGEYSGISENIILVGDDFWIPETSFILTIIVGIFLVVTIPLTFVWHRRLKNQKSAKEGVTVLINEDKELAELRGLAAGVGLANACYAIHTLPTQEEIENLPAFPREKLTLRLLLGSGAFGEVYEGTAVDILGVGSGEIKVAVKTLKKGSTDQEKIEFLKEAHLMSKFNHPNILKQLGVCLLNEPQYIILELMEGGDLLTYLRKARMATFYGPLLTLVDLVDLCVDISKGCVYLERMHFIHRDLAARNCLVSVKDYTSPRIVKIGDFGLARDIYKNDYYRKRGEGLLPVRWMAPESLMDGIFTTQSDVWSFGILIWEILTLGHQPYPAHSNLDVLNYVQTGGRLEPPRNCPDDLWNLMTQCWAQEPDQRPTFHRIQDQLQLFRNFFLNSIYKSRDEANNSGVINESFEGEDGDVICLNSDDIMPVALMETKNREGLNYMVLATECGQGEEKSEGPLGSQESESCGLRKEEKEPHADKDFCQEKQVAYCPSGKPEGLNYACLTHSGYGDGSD
Tyrosine-protein kinase Srms (Homo sapiens), sequence (Q9H3Y6 whole entry): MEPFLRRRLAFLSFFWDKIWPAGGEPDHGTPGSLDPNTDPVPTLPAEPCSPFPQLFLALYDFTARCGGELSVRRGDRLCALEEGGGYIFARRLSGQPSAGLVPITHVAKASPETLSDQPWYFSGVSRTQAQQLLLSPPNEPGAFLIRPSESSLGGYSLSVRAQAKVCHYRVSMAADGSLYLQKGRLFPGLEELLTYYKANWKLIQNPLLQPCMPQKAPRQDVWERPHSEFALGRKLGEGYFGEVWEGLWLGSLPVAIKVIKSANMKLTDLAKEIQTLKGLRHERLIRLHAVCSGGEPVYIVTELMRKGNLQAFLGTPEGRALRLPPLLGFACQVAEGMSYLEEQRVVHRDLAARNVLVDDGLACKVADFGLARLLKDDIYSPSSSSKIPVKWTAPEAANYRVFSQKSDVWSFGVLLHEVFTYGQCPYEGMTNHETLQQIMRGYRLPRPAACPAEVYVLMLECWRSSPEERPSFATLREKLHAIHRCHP

On to `FC(F)(F)CNc1nccc(-c2cnn3ncccc23)n1`, for which the inhibition (as a rule, the drop in the measured response relative to a control, in per cent) in assay [1] is 2.92%; in assay [2], 1.76%; in [3] it was -1.8%; in assay [4], -0.19%; in assay [5], 2.27%; in [6], 3.96%. Further, the inhibition in [7] was 3.98%; in [8], -5.51%; in [9], -3.04%; in assay [10], -0.18%.
For the compound `COC(=O)Nc1nc2ccc(Oc3ccc(NC(=O)Nc4cc(C(F)(F)F)ccc4F)cc3)cc2s1`, the inhibition in assay [1] was found to be 83.2%; in assay [2], 1.92%; in assay [3] it was 1.28%; in [4], 1.61%; in assay [5] it was 7.35%; in assay [6], 0.46%. Also, the inhibition in assay [7] was 26.9%; in [8] it was 0.28%; in [9], -0.86%; in [10], 0.09%.
For `NS(=O)(=O)c1ccc(N/N=C2\C(=O)Nc3ccc(C(=O)NCc4ccncc4)cc32)cc1`, the inhibition turned out to be 51.9% in assay [1]; 1.31% in assay [2]; 7.54% in assay [3]; 3.91% in assay [4]; 4.83% in assay [5]; 2.77% in [6]. Moreover, the inhibition in [7] is 29.2%; in [8], 0.62%; in [9], 1.01%; in assay [10], -2.4%.
As for `CCOc1ccc2c(-c3ccnc(Nc4cc(OC)cc(C(F)(F)F)c4)n3)cnn2n1`, the inhibition in assay [1] is 5.26%; in assay [2], 8%; in assay [3] it was 7.47%; in [4], 4.18%; in assay [5], 20.7%; in assay [6] it was -3.54%. In addition, the inhibition in [7] was 16.3%; in assay [8] it was 2.39%; in assay [9] it was 4.4%; in assay [10], -3.45%.
Take `CCS(=O)(=O)c1ccc(OC)c(Nc2ncc(-c3cccc(F)c3)o2)c1`: the inhibition was 56.6% in assay [1]; 10.3% in assay [2]; 6.8% in assay [3]; 8.05% in assay [4]; 27.5% in [5]; 49.4% in assay [6]. Also, the inhibition in assay [7] came out at 89.3%; in assay [8], 3.47%; in [9] it was 18.5%; in [10], 0.45%.
Turning to `O=C(O[C@H]1CN[C@H](C#Cc2cc3ncnc(Nc4ccc5c(cnn5Cc5ccccc5)c4)c3s2)C1)N1CCOCC1`, the inhibition is 8.34% in assay [1]; 0.29% in assay [2]; 2.37% in assay [3]; 1.38% in assay [4]; -0.29% in assay [5]; 0.01% in assay [6]. Also, the inhibition in [7] was -0.98%; in assay [8] it was -0.4%; in assay [9], 2.01%; in assay [10], 0.27%.
In the case of `CS(=O)(=O)CCNCc1ccoc1-c1ccc2ncnc(Nc3ccc(OCc4ccccc4)cc3)c2c1`, the inhibition in assay [1] is 9.63%; in [2] it was 1.78%; in assay [3], -1.8%; in assay [4] it was 0.39%; in [5] it was 2%; in [6] it was 3.56%. The inhibition was 4.6% in assay [7], -1.68% in [8], -0.79% in assay [9] and -2.93% in assay [10].
With `Fc1cccc(COc2ccc(Nc3ncncc3C#Cc3ccccc3)cc2Cl)c1`, the inhibition in assay [1] stood at 15.1%; in [2], 1.12%; in [3], 1.28%; in assay [4], 7.63%; in assay [5], 4.43%; in [6] it was 4.7%. Besides, the inhibition is 9.06% in assay [7], -1.92% in [8], -0.3% in assay [9] and -5.72% in assay [10].
Turning to `COc1ccc(Nc2ncc(-c3ccccc3)o2)cc1OC`, the inhibition in assay [1] was 27.2%; in assay [2], -0.4%; in assay [3], 5.46%; in assay [4], 7.2%; in [5], 24.5%; in [6] it was 12.2%. Also, the inhibition in assay [7] was determined as 54%; in [8], 0.67%; in assay [9], 2.69%; in [10], 4.52%.
Turning to `OCCCNc1nccc(-c2c(-c3ccc(F)cc3)nn3cc(C(F)(F)F)ccc23)n1`, the inhibition is 6.1% in assay [1]; 0.58% in assay [2]; 1.65% in assay [3]; 4.09% in [4]; 6.03% in [5]; 5.06% in [6]. Moreover, the inhibition in [7] was 8.49%; in assay [8], -0.48%; in [9], -0.71%; in assay [10] it was 5.03%.
On to `N#Cc1cccc(Nc2ncc(-c3ccccc3)o2)c1`, for which the inhibition was 10.8% in [1]; -0.08% in assay [2]; -1.06% in [3]; 2.33% in assay [4]; 3.19% in [5]; 6.64% in assay [6]. Further, the inhibition in assay [7] amounted to 19.9%; in assay [8] it was 2.21%; in assay [9], 2.55%; in assay [10], 1.05%.
Turning to `CNC(=O)c1sc(-n2cnc3cc(OC)c(OC)cc32)cc1OCc1ccccc1C(F)(F)F`, the inhibition in [1] came out at 14.2%; in [2], 1.42%; in assay [3], 3.32%; in [4], 3.19%; in assay [5], 5.06%; in assay [6], 6.71%. In addition, the inhibition in assay [7] is 8.35%; in [8], -1.1%; in assay [9], 0.5%; in [10], -0.5%.
In the case of `Cc1c2ccc(N(C)c3ccnc(Nc4cccc(S(N)(=O)=O)c4)n3)cc2nn1C`, the inhibition in assay [1] is 80.3%; in [2], 2.6%; in assay [3], 9.61%; in assay [4], 38.7%; in assay [5], 78.1%; in assay [6] it was 40.5%. In addition, the inhibition in [7] was 82.8%; in assay [8] it was 1.27%; in assay [9], 17.6%; in assay [10] it was -4.22%.
In the case of `CN1CCN(Cc2ccc(-c3cc4ncnc(Nc5ccc(OCc6cccc(F)c6)c(Cl)c5)c4s3)o2)CC1`, the inhibition is 11.4% and 17.4% in [1]; 3.2% and 3.55% in assay [2]; 10.2% and 6.54% in [3]; 3.07% and 6.46% in assay [4]; 6.26% and 12.4% in assay [5]; 4.74% in assay [6]. In addition, the inhibition in assay [7] is 13.4% and 18.3%; in assay [8], -1.16% and -1.22%; in assay [9], 0.02% and -0.37%; in assay [10], 0.19% and -1.76%.
As for `c1cnn2ncc(-c3ccnc(NCCCN4CCOCC4)n3)c2c1`, the inhibition in [1] stood at 0.64%; in assay [2], 7.49%; in [3], 0.88%; in assay [4], 5.24%; in assay [5], 8.64%; in assay [6], 2.26%. For the same compound, the inhibition in assay [7] is 5.93%; in assay [8] it was 0.14%; in assay [9], 1.41%; in assay [10] it was -6.13%.
In the case of `COc1ccccc1-c1cc(/C=C2\C(=O)Nc3ncc(Br)cc32)cc(Br)c1O`, the inhibition in assay [1] was 13.2%; in assay [2] it was 2.48%; in [3] it was 7.63%; in assay [4], 7.94%; in [5], 26.1%; in [6], 4.87%. The inhibition in assay [7] is 17.1%; in [8], 2.16%; in [9] it was 14.7%; in assay [10], -6.56%.

These data come from ChEMBL document CHEMBL1961873, “Compounds: GSK PKIS; Assays: Nanosyn kinase panel” (2012).
